According to PubChem BioAssay AID686979 (National Center for Advancing Translational Sciences (NCATS), 2013):
About 50,000 (12%) of roughly 420,000 compounds were called active. Not shown: some 26% with an inconclusive outcome. The sample holds actives, similar compounds and a random draw of the others, so the mix is not that of the screen. A number with no mark means an inactive call. Calls come from the whole dose curve; as a rule, active = well fitted inhibition curve with a large enough effect; inconclusive = small, poorly fitted or top-dose-only effect; inactive = flat fitted curve, though single readings scatter.

assay: qHTS for Inhibitors of human tyrosyl-DNA phosphodiesterase 1 (TDP1): qHTS in cells in presence of CPT; conditions: chicken DT40 Tdp1-/-;hTDP1 cells + 20 nM CPT, ATP luminescence, 48 h; series mostly up to 46.2 µM; activity change, negative = growth inhibition: at the top concentration; note: nearly all actives have a fitted effect of over 55% in size
Text: Human tyrosyl-DNA phosphodiesterase 1 (TDP1) is a novel repair gene, and we propose to use it as a new target for anticancer drug development. TDP1 is not an essential protein, but under treatment with topoisomerase I poison (camptothecin: CPT), TDP1 works as a critical factor for cell survival. To directly identify novel TDP1 inhibitors active in a cellular environment, we have knocked-out the Tdp1 gene in chicken DT40 cells (Tdp1-/-) and generated a complemented counterpart cells that contains a stable transfection of the human TDP1 gene (Tdp1-/-;hTDP1 cells). For the primary screen, Tdp1-/-;hTDP1 cells will be exposed to small molecules in the presence or absence of CPT, and their growth kinetics will be evaluated after 48 hours by measuring ATP activity. […] The hit compounds will then be evaluated in the presence or absence of CPT using Tdp1-/- cells. […] In tertiary assays, biochemical gel-based assays will be used to assess whether the hit compounds specifically target TDP1. To this end, we have screened this cell line against the MLSMR in two primary screens. In one screen we add CPT and in the other we screen in the absence of CPT; this AID represents the screen where CPT was present. NIH Chemical Genomics Center [NCGC] NIH Molecular Libraries Probe Centers Network [MLPCN] MLPCN Grant: MH095538 Assay Submitter (PI): Yves Pommier, NCI
DT40-hTDP1 cells with 20 nM Camptothecin (add 20 microL of 1 mM CPT stock in 1 L of cell culture medium) were dispensed at 400 cells/5microL/well in tissue culture treated 1536-well white wall/solid bottom assay plates (Greiner Bio-One North America, NC, U.S.A.) using a Multidrop Combi 8 channel dispenser (Thermo Fisher, Waltham, MA, USA). 23 nL compounds and controls were transferred using the pin tool (Kalypsys, San Diego, CA, USA) to the assay plates. The assay plates were then incubated at 37 masculineC for a minimum 48 hr. Three microL of Cell Titer Glo solution was added to the plates and incubated at RT in dark for 30 min. Luminescence was read using ViewLux (Perkin Elmer) with 1 sec exposure slow speed, high gain and 2x binning.
% is set by controls: 0 for no effect and ±100 for the full control effect; potency is the fitted concentration of half-maximal effect.

Row | SMILES | Potency | activity change, negative = growth inhibition [%]
1 | O=C1/C(=C\c2ccsc2)NC(=S)N1c1ccccc1 | – | -5.02
2 | CC(=O)Nc1nonc1-c1nc2ccccc2n1Cc1ccccn1 | – | -7.68
3 | CC(=O)Nc1ccc(S(=O)(=O)NC2(C(F)(F)F)C(=O)NC(C)=C2C#N)cc1 (configuration not stated) | – | -13.2
4 | O=C1Cc2cc(S(=O)(=O)Nc3cccc(F)c3)ccc2N1 | – | -5.68
5 | COC(=O)[C@]1(C)CCC[C@@]2(C)C3CC[C@]4(OC(C)=O)C[C@@]3(CCC21)CC4=NO (some centres not stated) | 16.4 µM (active) | –
6 | O=C(Nc1ccccc1Cl)O/N=C(/c1ccccc1)c1ccccn1 | – | 4.12
7 | CC1(OC(=O)CCc2ccccc2)C(=O)C=C2C=C(c3ccc(C#N)cc3)N(CCc3ccccn3)C=C2C1=O (configuration not stated) | – | -22.9
8 | N#C/C(=C\c1ccc(O)c(O)c1)C(=O)NCc1ccccc1 | 29.9 µM (active) | –
9 | Cc1cc(C)c(S(=O)(=O)N2C=CC(C(F)(F)F)=NCC2)c(C)c1 | – | 2.91
10 | CCOc1ccc(-c2nnc(-c3ccco3)o2)cc1 | – | -12
11 | COc1ccc(OC)c(-c2csc(-c3c(N)c(C(=O)c4ccccc4)n4ccccc34)n2)c1 | – | -9.02
12 | COc1ccccc1CNc1nc(Nc2ccccc2Cl)c2sccc2n1 | 9.2 µM (active) | –
13 | Cc1ccccc1OCC(=O)Nc1c(C(=O)Nc2ccccc2F)oc2ccccc12 | – | -21.4
14 | CC1(C)N=C(N)NC(Nc2ccc(Cl)cc2)=N1 | – | -13.1
15 | CC1COc2ccccc2N1C(=O)c1ccc(F)cc1 (configuration not stated) | – | -11.6
16 | Cc1nccn1CCC1CCCCN1C(=O)CCc1nnc(-c2ccsc2)o1 (configuration not stated) | – | -0.241
17 | O=C(COC(=O)CCOc1ccccc1)Nc1cc(S(=O)(=O)N2CCCCC2)ccc1Cl | – | 7.55
18 | CCCn1c(=S)[nH]c2ccc(C(F)(F)F)cc21 | – | 4.89
19 | O=C(c1ccc(Cl)cc1)N1N=C(c2ccccn2)CC1(O)C(F)(F)F (configuration not stated) | 25.9 µM (active) | –
20 | O=C1Nc2c(Br)cc(Br)cc2C1(O)N1CCOCC1 (configuration not stated) | 5.17 µM (active) | –
21 | C=CCc1ccccc1OCC(O)CN1CCN(CCO)CC1 (configuration not stated) | – | -1.41
22 | CN(C)S(=O)(=O)c1cccc(C(=O)Nc2cccnc2)c1 | – | 5.91
23 | CSc1ccc(C(=O)C2CCCN(C(=O)c3ccc(C)nc3)C2)cc1 (configuration not stated) | 20.6 µM (active) | –
24 | C=CCn1c(CCNC(=O)c2ccccc2F)nnc1SCC(=O)Nc1ccc(OC)cc1 | – | 9.16
25 | CC1CCCCN1CC(=O)NCc1ccc2c(c1)OCO2 (configuration not stated) | – | -6.16
26 | COc1cccc(Cn2c(SCc3ccc(C(=O)N4CCC(C)CC4)cc3)nc3ccncc32)c1 | 11.6 µM (active) | –

Row | SMILES | Potency | activity change, negative = growth inhibition [%]
27 | CCOc1ccc(N(C)S(=O)(=O)c2cc(-c3cnc(C)o3)ccc2OC)cc1 | 25.9 µM (active) | –
28 | Cc1cccc(C)c1NC(=O)NC1=CCCN1C | – | 1.34
29 | COc1ccccc1NC(=O)C[n+]1ccccc1 | – | 18.6
30 | Cc1cccc(-n2ncc(C(=O)N3CCc4ccccc4C3)c2C2CCN(C(=O)OC(C)(C)C)CC2)c1 | – | 2.4
31 | CCOC(=O)CSc1nnc(NC(=O)c2cccc(S(=O)(=O)N3CCCCC3)c2)s1 | – | -22.7
32 | O=C(Nc1ccc(Cl)cn1)c1ccccc1-c1ccccc1 | – | -9.84
33 | O=C(COC(=O)Cc1ccc(Cl)cc1Cl)NCc1ccco1 | – | -8.95
34 | CN(CC(=O)Nc1ccc(F)cc1)CC(=O)N1CCCCC1 | – | 4.19
35 | CCOc1ccc(NCCC(=O)c2ccc3c(c2)OCO3)cc1 | 25.9 µM (active) | –
36 | COc1cc(/C=N/NC(=O)Cc2ccccc2)cc(OC)c1OC | – | 2.59
37 | Cc1ccc(Oc2cnn(-c3ccccc3)c(=O)c2Br)cc1 | – | -24
38 | COc1cc(OC)c(C(=S)N2CCCC2)cc1OC | – | -22
39 | Cc1ccc(CNC(=O)c2ccc(CS(=O)Cc3cccc(Cl)c3)o2)cc1 (configuration not stated) | – | -23.5
40 | CC(=O)OCc1cc2cc(C)ccc2[nH]c1=O | – | -29.4
41 | CCOc1ccc(-n2c(C)nc3c(cnn3-c3ccc(C)cc3)c2=O)cc1 | 5.17 µM (active) | –
42 | COc1ccc(-c2nn(CC(=O)NC3CCCC3)c3c2cnc2ccc(F)cc23)cc1 | – | -6.97
43 | Cc1cccc(-n2ncc3c(=O)[nH]c(SCC(=O)Nc4cc(C)on4)nc32)c1 | – | -28.7
44 | CN(C)C(CNC(=O)c1ccc(OCc2cn3ccccc3n2)cc1)c1ccco1 (configuration not stated) | – | 4.85
45 | C/C(=N/NS(=O)(=O)c1ccccc1)c1ccc(NC(=O)C(F)(F)F)cc1 | – | -2.7
46 | Cc1cccn2c(=O)c3cc(C(=O)NCCN4CCOCC4)c(=N)n(Cc4cccnc4)c3nc12 | 13 µM (active) | –
47 | CCN(CC)S(=O)(=O)c1ccc(N2CCOCC2)c(NC(=O)c2ccc(=O)n(C)n2)c1 | – | -10.4
48 | COC(=O)CN1C(C)=Nc2ccc(Br)cc2C1c1ccccc1 (configuration not stated) | – | -16.9
49 | CC(=O)c1ccc(-c2cnc3c(NC=O)cc(-c4cccc(NS(C)(=O)=O)c4)cn23)cc1 | 23.1 µM (active) | –
50 | Cc1ccc(C(=O)N2CCN(C(=O)N3CCOCC3)CC2)cc1 | – | -0.646
51 | CC(=O)Nc1ccc(NS(=O)(=O)c2ccc3c(c2)NC(=O)CC(=O)N3)cc1 | – | 4.03
52 | CCCCC1N2CC3([N+](=O)[O-])CN1CC([N+](=O)[O-])(C2)C3(C)C (configuration not stated) | – | -4.33
